Screening data: PubChem BioAssay, several laboratories
SKKanGAS inh = SKKanGAS growth inhibition | S. pyogenes SKKanGAS, kanamycin growth, BacTiter-Glo, 6 h | inhibition, % at 7.5 µM | 300,000 compounds, 1.3% hits | AID 1662;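 active means mean replicate score, as percent of positive control median, at least 50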;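 further: strain carries kanamycin resistance gene driven by streptokinase promoter and grows in 40 µg/ml kanamycin; loss of luminescence reflects streptokinase promoter inhibition or plain growth inhibition; 0% = median of DMSO wells and 100% = positive control at its reference dose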
NALP3 yeast inh = blocks the NALP3 inflammasome reconstituted in yeast. inhibition, % at 10 µM. Yeast reconstituted NLRP3/ASC/caspase-1, beta-gal luminescence, 24 h. 330,000 compounds, 0.39% hits. AID 2825;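 active means inhibition of 50% or more; inactive means inhibition below 50%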;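 further: plate controls were induced DMSO wells for no effect and uninduced yeast grown without galactose for full effect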
tim10-1 inh = tim10-1 yeast growth inhibition. inhibition, % at 20 µM. S. cerevisiae tim10-1 ts strain growth, BacTiter-Glo, 24 h. 330,000 compounds, 2.2% hits;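 active means inhibition of at least 40%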;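 further: mutant grown at 25 °C; 0% = DMSO wells with yeast and 100% = wells holding no yeast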
tim23-1 inh = tim23-1 yeast growth inhibition; 330,000 compounds, 1.3% hits; S. cerevisiae tim23-1 growth, BacTiter-Glo luminescence, 24 h; inhibition, % at 20 µM;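 active means growth inhibition of the mutant yeast at or above 50%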;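 further: temperature-sensitive mutant grown at 25 °C; plate controls were DMSO-treated mutant yeast for no effect and medium wells lacking yeast for full effect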
TIM10 inh = growth inhibitors of TIM10 yeast strain; S. cerevisiae TIM10 strain growth, BacTiter-Glo luminescence, 24 h; inhibition, % at 10 µM; 330,000 compounds, 1.4% hits; AID 463195;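 active means inhibition of 40% or more at the single tested concentration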;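 further: wild-type TIM10 isogenic control strain grown at permissive 25 °C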
NALP1 inh = inhibitors of NALP1 inflammasome in yeast; S. cerevisiae NALP1/ASC/caspase-1 growth, X-gal OD620, 72 h; inhibition, % at 10 µM; 280,000 compounds, 0.61% hits; in the data active means inhibition mostly above about 24%, no sharp cut-off; inactive means mostly below about 32%
tim10-1 confirm = tim10-1 yeast growth inhibition, confirmed; 7,400 compounds, 56% hits; shares compounds with tim10-1 inh; inhibition, % at 20 µM; S. cerevisiae tim10-1 ts strain growth, BacTiter-Glo, 24 h;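 active means inhibition of yeast growth at or above a set limit in either of two repeat tests at 20 µM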;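 further: tim10-1 mutant grown at permissive 25 °C to find synthetic lethal compounds; 0% = DMSO yeast wells and 100% = medium wells without yeast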
TIM10 conf = confirmation of TIM10 yeast growth inhibitors; S. cerevisiae tim10 strain growth, BacTiter-Glo luminescence, 24 h; inhibition, % at 10 µM; shares compounds with TIM10 inh; 4,600 compounds, 63% hits; AID 463215;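 active means inhibition of yeast growth at or above a set limit in either of two replicates at 10 µM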;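 further: this counterscreen used the strain with wild-type TIM10; 0% = yeast with DMSO and 100% = medium wells lacking yeast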
tim23-1 confirm = tim23-1 yeast growth inhibition, confirmed; shares compounds with tim23-1 inh; S. cerevisiae tim23-1 growth, BacTiter-Glo luminescence, 24 h; inhibition, % at 20 µM; 4,400 compounds, 83% hits; AID 463218;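 active means inhibition above about 39% in either of two replicate wells at 20 µM, limit read from the data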;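 further: temperature-sensitive tim23-1 mutant grown at 25 °C; 0% = DMSO wells with yeast and 100% = medium wells without yeast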
An asterisk follows results filed as active; . = not tested or not shown. Shown are actives, neighbours in structure and some others; about 4.9% of the full set was active somewhere.

SMILES | SKKanGAS inh | NALP3 yeast inh | tim10-1 inh | tim23-1 inh | TIM10 inh | NALP1 inh | tim10-1 confirm | TIM10 conf | tim23-1 confirm
N/C(=N\OC(=O)c1cccc(Br)c1)c1ccccc1 | -1.1 | 15.0 | 65.7* | 82.8* | 83.2* | 9.2 | 58.1* | 86.5* | 72.9*
CC(=O)Nc1ccc(/C=C(\C#N)C(=O)NC2CCCCC2)cc1 | -12.9 | 3.6 | 46.0* | 65.8* | 49.5* | -3.7 | 48.0* | 55.9* | 61.6*
c1csc(-c2csc3nc(CN4CCOCC4)nc(NCc4ccc5c(c4)OCO5)c23)c1 | 57.2* | 12.5 | 46.5* | 54.0* | 46.7* | -8.7 | 37.8* | 38.5* | 50.6*
CC(C)Cc1nc(SCC(=O)N2CC(C)OC(C)C2)c2c(=O)n(C)c(=O)n(C)c2n1 (configuration not stated) | -0.7 | 6.2 | 22.1 | 25.0 | 13.1 | 3.1 | . | . | .
C=CCc1cccc(/C=N/NC(=O)c2ccccc2Br)c1O | 10.9 | -3.5 | 43.8* | 61.8* | 63.7* | 9.7 | 19.2 | 57.5* | 60.7*
NC(=O)c1cc[n+](Cc2ccccc2Cl)cc1 | -1.8 | 3.7 | 8.5 | -0.1 | 9.4 | -5.8 | . | . | .
COc1cc(/C=C2\SC(c3ccc(C)cc3)=NC2=O)cc(OC)c1O | 17.5 | 5.6 | 54.5* | 53.1* | 44.2* | 34.0 | 37.5* | 39.9* | 48.7*
Cc1ccnc(N2C(=O)c3cccc4c([N+](=O)[O-])ccc(c34)C2=O)c1 | -2.9 | 19.1 | 89.9* | 73.8* | 89.8* | 16.2 | 89.8* | 96.8* | 77.7*
O=C(c1ccco1)N1CCN(S(=O)(=O)Cc2ccccc2Cl)CC1 | -0.7 | 19.8 | 38.8 | 29.8 | 4.2 | 18.6 | . | . | .
COc1ccc(NC(=O)/C(C#N)=C/c2ncc([N+](=O)[O-])n2C)c(OC)c1 | 18.7 | 47.9 | 58.4* | 83.5* | 24.6 | . | 66.2* | . | 81.0*
COc1ccc(/C(N)=N/OC(=O)CCc2ccccc2)cc1 | 5.0 | 18.9 | 26.3 | 49.4 | 33.1 | 8.7 | . | . | .
COC(=O)CCC(=O)c1oc2ccc(Br)cc2c1N | 1.5 | 12.3 | 41.3* | 44.9 | 44.0* | 5.1 | 34.2* | 31.5* | .
COC/C=C/C1=CC2=CC(=O)C(C)(OC(=O)c3cnc4ccccc4n3)C(=O)C2=CN1CCc1c[nH]c2ccccc12 (configuration not stated) | 4.9 | 8.9 | 2.8 | -7.0 | -6.6 | . | . | . | .
Cc1ccc(S(=O)(=O)Nc2ccc(S(=O)(=O)Nc3nccs3)cc2)c([N+](=O)[O-])c1 | 2.3 | 14.4 | 53.8* | 50.2* | 52.0* | 14.2 | 55.2* | 46.6* | 52.2*
CC1(c2ccc3c(c2)OCCCO3)NC(=O)N(CC(=O)Nc2cccc(C#N)c2)C1=O (configuration not stated) | . | 4.9 | 13.7 | -17.1 | 8.3 | . | . | . | .
COc1cc(OC)c(N(C)S(=O)(=O)c2cccc(C(=O)OCC(=O)NCc3ccco3)c2)cc1Cl | 5.0 | 2.6 | -1.7 | 15.4 | 6.2 | 0.3 | . | . | .
CSc1nnc2c3cc(F)ccc3n(C)c2n1 | -0.3 | 33.6 | 47.8* | 51.5* | 77.0* | 14.9 | 61.0* | 80.8* | 50.5*
CCN(CC)c1ccc(NC(=O)c2cc(Cl)ccc2OC)cc1 | -1.6 | 22.4 | 42.5* | 50.0* | 25.8 | 5.3 | 31.8* | . | 43.8*
CCOc1ccc2c(c1)-c1c(ssc1=S)C(C)(C)N2C(=O)CSC1=NCCS1 | 3.7 | 27.9 | 13.6 | 33.1 | 3.4 | 6.9 | . | . | .
NNC(=O)c1[nH]c(-c2ccccc2)cc1-c1ccccc1 | 22.6 | 13.2 | 56.8* | 53.4* | 40.6* | 1.5 | 44.4* | 21.2 | 45.8*
CSc1cccc(NC(=O)CC2Oc3ccccc3NC2=O)c1 (configuration not stated) | -1.1 | -8.4 | -16.7 | 10.8 | 7.4 | -14.2 | . | . | .
Cc1cccn2cc(CCNS(=O)(=O)c3cccc([N+](=O)[O-])c3)nc12 | 7.6 | 6.0 | -0.6 | 18.9 | 12.7 | . | . | . | .
COc1ccc(-c2cc(C(=O)N3CCN(c4ccccc4F)CC3)c3ccccc3n2)c(OC)c1 | 1.8 | 20.6 | 53.9* | 57.0* | 38.9 | -1.7 | 57.6* | . | 57.7*
O=C(Nc1nnc(Cc2ccccc2)s1)c1ccco1 | 5.8 | 21.3 | 50.3* | 54.2* | 33.8 | -0.2 | 29.2* | . | 42.7*
COc1cccc(/C=C2\SC(=S)N(CCCC(=O)N(CCO)c3ccccc3)C2=O)c1 | 13.8 | 16.8 | 43.8* | 50.5* | 23.7 | 3.2 | 29.6 | . | 53.7*
SMILES | SKKanGAS inh | NALP3 yeast inh | tim10-1 inh | tim23-1 inh | TIM10 inh | NALP1 inh | tim10-1 confirm | TIM10 conf | tim23-1 confirm
CCCc1cc(C(N)=O)c(NC(=O)c2ccoc2C)s1 | 1.3 | 14.7 | 47.3* | 65.4* | 34.0 | 4.1 | 34.0* | . | 68.2*
Nc1cc(Cl)nc(N/N=C/c2c(O)ccc3ccccc23)n1 | -12.4 | 46.4 | 49.8* | 66.1* | 44.5* | 28.8 | 38.3* | -9.2 | 70.0*
CCC(=O)Nc1nc(CC(=O)Nc2ccccc2OC)cs1 | -20.0 | 7.0 | 8.4 | 4.4 | -2.2 | -4.9 | . | . | .
Cc1cccc(/C(N)=N/OC(=O)CCc2ccccc2)c1 | -4.7 | 20.5 | 58.9* | 63.0* | 52.6* | 3.7 | 52.0* | 46.2* | 45.8*
CCN(Cc1ccccc1)C(c1ccccn1)c1nnnn1C1CCCCC1 (configuration not stated) | -17.4 | 8.7 | 41.9* | 62.0* | 60.5* | 10.9 | 51.1* | 62.0* | 64.6*
Cc1cccc(NC(=S)N/N=C2/CCCCc3ccccc32)c1 | 37.7 | 42.5 | 51.0* | 46.1 | 47.1* | 21.6 | 37.4* | 4.2 | .
CCCn1c(SCC(=O)Nc2ccc(Cl)cc2F)nc(O)cc1=O | . | 0.7 | -1.7 | -0.9 | 7.2 | . | . | . | .
CC(C)Oc1ccc(/C=C(\C#N)C(=O)NC2CC2)cc1 | 0.1 | 25.6 | -6.3 | 9.9 | -13.3 | . | . | . | .
CCNC(=O)O/N=C(\C)c1sc(-c2ccc(Cl)cc2)nc1C | 3.1 | 17.9 | 60.1* | 56.7* | 20.8 | -7.7 | 53.5* | . | 64.2*
Cc1cccc(COCC(CC(C)C)N2CCN(C(=O)c3ccc(C(F)(F)F)cc3)CCC2=O)c1 (configuration not stated) | 10.4 | 9.0 | 7.1 | 20.3 | 15.6 | 15.7 | . | . | .
CC(=O)n1cc(N(C(=O)CCl)c2ccc(Cl)cc2)c2ccccc21 | 13.7 | 25.8 | 48.2* | 64.0* | 34.4 | 7.0 | 46.4* | . | 40.6*
CC(=O)Oc1ccc2c(=O)c(-c3nc4ccccc4s3)coc2c1 | 9.7 | 18.0 | 69.3* | 65.0* | 86.2* | 28.0* | 23.5 | 49.2* | 71.5*
